Laboratory results as given in PubChem BioAssay AID588740 (National Center for Advancing Translational Sciences (NCATS), 2011).
Activity calls are given as the source filed them. The rule behind the calls is not given here.

experiment: PC3M Cytotoxicity Assay for Compounds that Inhibit the Perinuclear Compartment: SAR; details: PC3M-GFP viability, ATPLite luminescence, 24 h
From the text: The perinucleolar compartment (PNC) is a non-membrane-bound nuclear subdomain that is associated with but structurally distinct from the nucleolus. The PNC is a heritable trait, in which the number of PNCs per cell in daughter cells often mimics that of their mother cells. The PNC is heterogeneous in shape, is stable through interphase, disassembles during mitosis, and reassembles in early G1. The PNC is concentrated with newly synthesized RNA polymerase III (pol III) RNAs (MRP RNA, RNAse P H1 RNA, hY RNAs[hY1, 2, 5], Alu RNA, and SRP [7SL] RNA) and RNA binding proteins (nucleolin, PTB, CUG-BP, KSRP, Raver1, Raver2, and Rod). […] Extensive in vitro studies have shown that the PNC is unique to tumor cells and preferentially forms in tumor cells derived from solid tissues. Examination of cancer cell lines from various origins and malignant capacities has shown that PNC prevalence correlates with the malignancy of tumors and has the potential to be developed as a pan-cancer prognostic marker. […] Although the PNC is associated with a DNA locus and a handful of components have been identified, much remains to be investigated regarding the structure and function of the PNC and its mechanistic link to cancer. […]
1. […] Luminescencent signal was detected on a Viewlux CCD based imager (PerkinElmer) with a clear filter and a 30 second integration time. […]

**Q.** Which AC50 does the source give for `N=c1c2c(-c3ccccc3)c(-c3ccccc3)n(Cc3ccccc3)c2ncn1C1CCC(O)CC1` (stereo unspecified) here?
**A.** The AC50 was 9.96 µM (active).
